The nature of assay [1]: Viability qHTS for spleen associated tyrosine kinase inhibitor (SYKi) naive MV4-11 cells (AID 1963823). Note: nearly all actives have a fitted effect of over 40% in size. In outline:
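SYKi-naive MV4-11 AML cells, 500 per well, were exposed to library compounds for 72 hr at 37 C, 5% CO2. Viability was then read by CellTiter-Glo luminescence after 10 min at room temperature.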
(In general: Quantitative high-throughput screening tests each substance at several concentrations.)

The nature of assay [2]: Viability qHTS for spleen associated tyrosine kinase inhibitor (SYKi) drug resistant MV4-11 cells (AID 1963824). Note: nearly all actives have a fitted effect of over 35% in size. In outline: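 SYK-inhibitor-resistant MV4-11 AML cells were seeded at 500 per well onto compound and cultured 72 hours (37 °C, 5% CO2). CellTiter-Glo was then added, and after 10 min at room temperature, luminescence gave viability.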
A short description of assay [3]: Cellular viability qHTS for adrenocortical cancer (ACC) cell line SW-13 (AID 1963989).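 For activity (max response): cells grown in serum-free medium with ITS supplement; % is set by controls: 0 for no effect and ±100 for the full control effect.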 Note: nearly all actives have a fitted effect of over 65% in size. Particulars: SW-13 ACC cells viability, CellTiter-Glo, 48 h; activity (max response): stronger effect = lower value. In outline: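 IC50 and maximal-response values come from four-parameter logistic fits of titration data. SW-13 cells in serum-free medium received compounds (up to 46 uM final) for 48 h before CellTiter-Glo luminescence.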

A short description of assay [4]: Cellular viability qHTS for adrenocortical cancer (ACC) cell line NCI-H295R (AID 1963990). Note: nearly all actives have a fitted effect of over 60% in size. In outline: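 Adrenocortical carcinoma cells, suspended at 300 000 cells/mL in serum-free DMEM plus ITS, rested overnight before pin transfer of compound. After two days' incubation, ATP-dependent luminescence was recorded and curve-fitted.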

Molecules are shown by their SMILES. Where “and” joins values, the source holds several entries; their conditions need not be identical. Identical values can stand only once. Records with an inconclusive call do not appear. Some compounds were tested as several samples or in several runs, with calls that do not always agree. Calls of active or inactive are those of the source. Calls come from the whole dose curve; as a rule, active = well fitted curve in the direction sought with a large enough effect; inconclusive = small, poorly fitted or top-dose-only effect, or another doubt; inactive = no such curve, though single readings can be large; an effect the other way counts as inactive or inconclusive.
Potency is the fitted concentration of half-maximal effect.

As to `CC[C@@H]1[C@H](F)C(=O)N[C@@H]1COc1nccc2cc(C(N)=O)c(OC)cc12`, the values for the Potency in assay [1] and in assay [2] were 11800 nM (active) and 14.8 µM (active), respectively. Further, the activity (max response) in assay [3] was -21.5% (inactive). Further, in assay [4], the Potency entry was “inactive”.
The like results for `CC(COc1ccccc1)NC(C)C(O)c1ccc(O)cc1` (stereo not given) were, in that order, “inactive”, “inactive”, 3.43% (inactive) and “inactive”.
As to `CC(C)c1cc(CNc2nc(Nc3cc(C4CC4)[nH]n3)cc(N3CCN(C)CC3)n2)on1`, the Potency in assay [1] was 25.9 nM (active); in assay [2] it was 0.0231 µM (active); in assay [3], 3.98 µM (active); in assay [4], 1.58 µM (active).
The matching figures for `CN1CCCN(C(=O)c2cccc(-c3ccc(/C=C4/C(=O)Nc5ccc(Cl)cc54)o3)c2)CC1`: 417 nM (active), 0.662 µM (active), 25.1 µM (active) and 4.47 µM (active).
For `CC(C)(C)Sc1c(CC(C)(C)C(=O)O)n(Cc2ccc(Cl)cc2)c2ccc(OCc3ccc4ccccc4n3)cc12`, the Potency result in assay [1] was “inactive and 16.6 µM (active)”; in assay [2] it was “inactive and 11.8 µM (active)”. In addition, the activity (max response) in assay [3] is 0.331% (inactive). The Potency result in assay [4] is “inactive”.
Turning to `CC(=O)N(c1onc(C)c1C)S(=O)(=O)c1ccc(N)cc1`, the Potency entry in assay [1], in assay [2] and in assay [4] was “inactive” each time. Moreover, the activity (max response) in assay [3] is 0.743% (inactive).
In the case of `Cc1ccccc1OCC(O)CO` (stereo not given), the Potency result in assay [1], in assay [2] and in assay [4] was “inactive” in each case. Moreover, the activity (max response) in assay [3] is -4.04% (inactive).
`CNC(=O)c1ccccc1Nc1nc(Nc2ccc3c(c2OC)CCC[C@@H](N2CCN(CCO)CC2)C3)ncc1Cl`: the Potency in assay [1] is 366 nM (active); in assay [2] it was 0.58 µM (active); in assay [3], 15.8 µM (active); in assay [4], 2.82 µM (active).
As to `C[C@@H](Nc1ncnc2[nH]c(-c3ccc(O)cc3)cc12)c1ccccc1`, the Potency in assay [1] is 4.11 µM (active) and 7.42 µM (active); in assay [2] it was 5.17 µM (active) and 10.5 µM (active); in assay [3], 3.98 µM (active); in assay [4], 11.2 µM (active).
Turning to `C[C@@H]1CCN(C(=O)[C@H](CCCN=C(N)N)NS(=O)(=O)c2cccc3c2NC[C@H](C)C3)[C@@H](C(=O)O)C1`, the Potency entry in assay [1], in assay [2] and in assay [4] was “inactive” each time. Further, the activity (max response) in assay [3] was 1.57% (inactive).
As for `CN1CCN(c2ccc3nc(-c4cc(C(C)(C)C)c(OCCCC(=O)NCCCN=[N+]=[N-])c(C(C)(C)C)c4)[nH]c3c2)CC1`, the Potency in assay [1] was 5250 nM (active); in assay [2] it was 5.25 µM (active); in assay [3] it was 3.98 µM (active); in assay [4], 3.16 µM (active).
As for `Cc1c(-c2ccccc2)oc2c(C(=O)OCCN3CCCCC3)cccc2c1=O`, the Potency result in assay [1], in assay [2] and in assay [4] was “inactive” each time. In assay [3], the activity (max response) was -7.2% (inactive).
For `c1cn2cc(-c3ccc4cn[nH]c4c3)nc(Nc3ccc(N4CCOCC4)cc3)c2n1`, the Potency is 651 nM (active) in assay [1]; 820 nM (active) and 1.32 µM (active) in assay [2]. For the same compound, in assay [3], the activity (max response) is 2.68% (inactive). Also, in assay [4], the Potency entry was “inactive”.
As to `C=CC(=O)Nc1ccc2ncnc(Nc3cccc(Br)c3)c2c1`, the Potency in assay [1] is 2590 nM (active); in assay [2] it was 2.31 µM (active); in assay [3], 1.26 µM (active); in assay [4], 4.47 µM (active).
Regarding `O=S(=O)(NCCNC/C=C/c1ccc(Br)cc1)c1cccc2cnccc12`, the Potency in assay [1] was 5.17 µM (active) and 4.68 µM (active); in assay [2], 9.2 µM (active) and 11.8 µM (active); in assay [3], 31.6 µM (active); in assay [4], 28.2 µM (active).

The values are drawn from PubChem BioAssay (NCATS).
